NTR1 agonist – NTR1 (human) agonism | 330,000 compounds, 0.17% hits | activation, % at 20 µM | NTR1-U2OS beta-arrestin-GFP spot imaging, agonist mode | AID 493036 | P30989;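 active means activation at or above 40% of the spot to cytoplasm intensity ratio, with at least 20 cells analyzed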;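 further: 0% = DMSO without peptide and 100% = 100 nM NTR1 peptide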
Target sequence (P30989 whole entry, looked up): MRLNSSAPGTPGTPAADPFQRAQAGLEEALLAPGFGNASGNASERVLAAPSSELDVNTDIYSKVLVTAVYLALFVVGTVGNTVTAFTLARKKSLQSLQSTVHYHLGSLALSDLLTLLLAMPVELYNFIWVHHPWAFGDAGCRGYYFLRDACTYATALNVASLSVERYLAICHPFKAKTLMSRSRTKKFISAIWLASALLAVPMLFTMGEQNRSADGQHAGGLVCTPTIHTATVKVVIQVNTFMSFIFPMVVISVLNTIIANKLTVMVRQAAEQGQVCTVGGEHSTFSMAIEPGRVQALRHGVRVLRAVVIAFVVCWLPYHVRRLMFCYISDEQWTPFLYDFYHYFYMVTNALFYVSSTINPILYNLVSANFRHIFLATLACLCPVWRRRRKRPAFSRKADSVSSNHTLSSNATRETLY
NR3A LBD binder – NR3A (human) ligand-binding domain modulation; NR3A LBD differential scanning fluorimetry, Tm shift; 0% = protein alone, 100% = glycine-bound protein; Tm shift relative to glycine control, % at 25 µM; 340,000 compounds, 2.5% hits; AID 1259313;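 active means melting temperature shift of at least 10% of the positive control shift, at one fixed dose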
AI-2 QS modul – modulates the Vibrio harveyi AI-2 quorum sensing system; Vibrio harveyi JMH597 AI-2 luminescence/OD600 ratio, 9 h; stronger effect = lower value; strain lacks LuxN and CqsS sensors; 0 = neutral-control median; activity change, % at 7.5 µM; 300,000 compounds, 0.4% hits; AID 2094; in the data active means activity change below about -75%, passing the limit was not always enough;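 further: luminescence divided by OD600 gain over 9 h not by final OD600 alone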
Cardio protect – myocardial damage modulation in H9c2 cells; H9c2 cardiomyocytes, H2O2 injury protection, ATPLite, 2 h; protection from H2O2 cell death, % at 20 µM; 360,000 compounds, 0.63% hits; AID 588492;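 active means compounds giving at least 50% protection of heart cells from peroxide-induced death in the single-dose screen, raw or plate-pattern-corrected value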;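 further: 0% = DMSO wells with peroxide and 100% = DMSO wells without peroxide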
SUMO Mot1 rescue – inhibitors of SUMOylation pathway: yeast Mot1-301 growth rescue | S. cerevisiae Mot1-301 growth rescue, ATP luminescence, 38.5C; percent above DMSO median, 100 means doubled | growth rescue, % at 18.8 µM | AID 2716 | 320,000 compounds, 1% hits;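 active means every valid replicate shows activation above 250% relative to neutral control wells; inactive means the rest, any valid replicate at or below 250%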;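 further: OY570 slx delta 5 strain wells were the positive control but not used for scaling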
AHR activator – activates the human aryl hydrocarbon receptor; P35869; AHR-responsive luciferase reporter cells, luminescence; 320,000 compounds, 2.5% hits; activation, % at 5 µM; in the data active means activation above about 47%;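 further: 0% = vehicle wells and 100% = reference agonist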
* marks the source's active call; other numbers are inactive results; x = no result given. Hits are enriched below; roughly 6.2% of the tested compounds scored in any of these assays.

SMILES | NTR1 agonist | NR3A LBD binder | AI-2 QS modul | Cardio protect | SUMO Mot1 rescue | AHR activator
Cc1ccc(OCCn2ccnc2)c(C)c1 | -2 | -1 | 2 | 2 | -5 | 32
Nc1nn(S(=O)(=O)c2ccccc2)cc1-c1cccc([N+](=O)[O-])c1 | 0 | 22* | 43 | -8 | -4 | 13
S=c1[nH]ncn1/N=C/c1cccs1 | 1 | 1 | 19 | -3 | 33 | -1
CCC/C(=C1/c2ccccc2C(=O)N1c1ccccc1)c1ccc2[nH]ccc2c1 | 23 | 13* | x | -6 | 4 | 18
COc1ccc2oc(C(=O)N(C)Cc3ccc(OC(F)F)cc3)c(C)c2c1 | 2 | 13* | 16 | -1 | 15 | 5
COc1cc(NC(=O)c2ccc(Cl)cc2)c(OC)cc1NC(=O)CN1CCCCC1 | 5 | 2 | 9 | 4 | -6 | 43
c1cc(Nc2ncnc3sccc23)cc(-c2nnc3n2CCCCC3)c1 | -1 | 2 | 9 | 15 | 5 | 49*
COc1cc(/C=C(/C#N)c2nc3ccccc3[nH]2)ccc1OCC(=O)Nc1ccccc1C(C)C | 33 | 6 | 46 | 68* | -7 | 2
CC1=C(C(=O)N(C(C)C)C(C)C)CC(CC(=O)NCc2cccc3ccccc23)C(=O)N1CCC1=CCCCC1 (stereo unspecified) | x | x | x | -4 | x | x
S=C(Nc1ccc(Cl)c(Cl)c1)N1CCCC1 | 0 | -2 | 2 | 7 | 19 | 6
N#CCSc1ncccc1-c1nc2ccccc2[nH]1 | 0 | -1 | 17 | -1 | -5 | 73*
Cc1cc(Nc2ccc([N+](=O)[O-])cc2)nc2ccccc12 | 0 | 39* | 21 | -7 | 7 | -5
COc1ccc(C)cc1NC(=O)C(NCC1CCCO1)c1ccccc1 (stereo unspecified) | 4 | 15* | 37 | 0 | -6 | 9
Cc1cc(/C=N/NC(=O)c2cccs2)c(C)n1-c1ccccc1 | -1 | -2 | 12 | -31 | x | 2
Cc1ccc(CNC(=O)CC(C)S(=O)(=O)c2ccc3c(c2)NC(=O)C(C)S3)cc1 (stereo unspecified) | 0 | 0 | 21 | -5 | -4 | 2
CC(=O)N[C@H]1[C@H](OC2CCCCC2)O[C@H](COC(C)=O)[C@@H](OC(C)=O)[C@@H]1OC(C)=O | 0 | 1 | 7 | 5 | -11 | 2
O=c1c2ccccc2c2ccccc2c(=O)n1Cc1ccc2c(c1)OCO2 | x | x | x | -1 | x | x
C#CCOCCOCCOCCNc1nc(N2CCN(C(=O)CCCCCCCCCCNC(=O)[C@H](CO)n3cc(CCCSC)nn3)CC2)nc(N2CCN(C(=O)CCCCCCCCCCNC(=O)[C@H](CCCCN)n3cc(C[C@@H](C)CC)nn3)CC2)n1 | 34 | x | -13 | x | 5 | 0
Cn1c(/C=C/c2ccc(Cl)cc2)nc2ccccc2c1=O | 3 | -1 | 22 | 2 | 13 | 49*
C[C@@H]1CN([C@H](C)CO)C(=O)CCCn2nncc2CO[C@@H]1CN(C)S(=O)(=O)c1ccc2c(c1)OCCCO2 | x | x | x | 5 | x | x
Cc1cc(C)cc(NC(=O)C[n+]2ccccc2)c1 | 0 | 0 | -2 | -6 | 4 | x
COc1ccc(/C=C/C(=O)OCC(=O)N2CCCCCC2)c(OC)c1 | 2 | 0 | x | -3 | -8 | 1
O=C(Nc1nnc(C2CC2)s1)c1n[nH]c(=O)c2ccccc12 | 1 | -1 | 16 | 20 | -4 | 65*
CCCCOc1ccc(C(=O)N=c2sccn2C)cc1OC | 0 | 1 | 30 | -2 | -12 | -11
CC(=O)c1ccc2noc(-c3ccc(Cl)cc3)c2c1 | 2 | 1 | 3 | 6 | 5 | 4
Cc1ccc(-c2nc(-c3nccc4ccccc34)oc2-c2ccccc2)cc1 | 2 | 11* | 14 | -17 | 6 | 13
O=[N+]([O-])c1cc(C(F)(F)F)cc([N+](=O)[O-])c1NCCNC(=S)Nc1cccc(F)c1 | 14 | 17* | 14 | -14 | -4 | 3
COc1ccc(CCNC(=O)CC(Cc2ccc(C)cc2)C(=O)O)cc1OC (stereo unspecified) | 2 | 2 | -14 | 3 | -5 | 3
O=C(CSc1nc2ccccc2c(=O)[nH]1)c1ccc(O)cc1O | x | -9 | 59 | 67* | x | x

Bioassay records: PubChem, several laboratories
